The results in this text go back to PubChem BioAssay.

Calls of active or inactive are those of the source. Unless noted, no rule for the calls is given here.

A short description of assay [1]: HepG2 liver cancer cell viability effects, profiling panel, resazurin fluorescence, 24 h, PK04 Diversity Set (AID 1172). Also: test concentration not given here. The following applies: higher = more signal.
Assay [2] is described as follows: basal S. cerevisiae growth modulation, no modifier, primary screen, OD600, strain BY4716, 24 h, basal condition (AID 1173). To be noted: OD600, 24 h, higher = more signal, called active from +8 up or from −8 down.
A short description of assay [3]: MM1S myeloma cell viability, profiling panel, resazurin fluorescence, basal, 24 h, PK04 Diversity Set (AID 1174).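 Also: MM1S multiple myeloma cell line; test concentration not given here.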 The following applies: higher = more signal, called active from +8 up or from −8 down.
The target of assay [4] is Dihydroorotate dehydrogenase (quinone), mitochondrial (Plasmodium falciparum (isolate 3D7)) (UniProt Q08210). In words: PfDHODH enzyme inhibitors, primary screen, biochemical, C-terminal His tag, absorbance 600 nm (AID 1175).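 Also: recombinant parasite enzyme with a five histidine tag at its C terminus; test concentration not given here.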 To be noted: DCIP absorbance 600 nm, higher = more signal, called active from +8 up or from −8 down.
Sequence of Dihydroorotate dehydrogenase (quinone), mitochondrial (Plasmodium falciparum (isolate 3D7)) (Q08210 whole entry, looked up): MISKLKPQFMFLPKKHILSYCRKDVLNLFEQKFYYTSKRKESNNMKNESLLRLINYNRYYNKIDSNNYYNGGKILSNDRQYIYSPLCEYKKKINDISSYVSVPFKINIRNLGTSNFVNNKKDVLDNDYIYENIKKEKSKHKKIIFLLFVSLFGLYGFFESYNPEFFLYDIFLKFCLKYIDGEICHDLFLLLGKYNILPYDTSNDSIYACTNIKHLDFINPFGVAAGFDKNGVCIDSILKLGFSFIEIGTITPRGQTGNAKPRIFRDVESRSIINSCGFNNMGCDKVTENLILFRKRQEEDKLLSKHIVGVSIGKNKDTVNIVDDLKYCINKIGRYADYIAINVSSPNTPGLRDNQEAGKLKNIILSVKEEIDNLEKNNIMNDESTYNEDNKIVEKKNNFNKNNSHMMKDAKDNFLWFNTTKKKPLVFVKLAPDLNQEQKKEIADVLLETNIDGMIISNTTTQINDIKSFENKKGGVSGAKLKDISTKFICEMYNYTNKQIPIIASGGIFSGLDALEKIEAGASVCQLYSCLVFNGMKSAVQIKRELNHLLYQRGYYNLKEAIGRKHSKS
Assay [5] in a line: P. aeruginosa biofilm formation inhibitors, primary screen, strain PAO1, LB-PBS medium, absorbance 600 nm (AID 1176). Also: test concentration not given here. The following applies: P. aeruginosa PAO1 growth/biofilm, A600, 12 h; higher = more signal.
Assay [6] is described as follows: S. cerevisiae RM11-1a growth modifiers, primary screen, strain RM11-1a, OD600, basal, 24 h (AID 1177).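 Also: cultures grown under basal conditions with no added stressor; test concentration not given here.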 To be noted: OD600, 24 h, higher = more signal, called active from +8 up or from −8 down.
Assay [7] can be described thus: E. coli acrAB mutant growth effects, primary screen, E. coli filamentation inducers, strain DRC39, OD650, 24 h (AID 1178).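 Also: growth measured as culture turbidity by optical density at 650 nm; test concentration not given here.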 The following applies: higher = more signal, called active from +8 up or from −8 down.
The nature of assay [8]: E. coli acrAB mutant growth effects, primary screen, E. coli filamentation inducers, strain DRC39, OD650, 48 h (AID 1179).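 Also: screen aims at cell division blockers that make cells filament.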 The following applies: E. coli DRC39 delta-acrAB growth, higher = more signal, called active from +8 up or from −8 down.
A short description of assay [9]: RPMI8226 myeloma cell viability, profiling panel, resazurin fluorescence, basal, 24 h, PK04 Diversity Set (AID 1180).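 Also: RPMI8826 multiple myeloma cell line at 5000 cells per well; test concentration not given here.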 The following applies: higher = more signal.
Assay [10] addresses E3 ubiquitin-protein ligase XIAP (Homo sapiens) (UniProt P98170). Briefly: XIAP binders, primary screen, biophysical, small-molecule microarray, fluorescence 635 nm (AID 1181).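 Also: score merges 667 nm emission and signal to noise over triplicate slides.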 The following applies: small-molecule microarray binding, higher = more signal.

Sequence of E3 ubiquitin-protein ligase XIAP (Homo sapiens) (P98170 whole entry, looked up): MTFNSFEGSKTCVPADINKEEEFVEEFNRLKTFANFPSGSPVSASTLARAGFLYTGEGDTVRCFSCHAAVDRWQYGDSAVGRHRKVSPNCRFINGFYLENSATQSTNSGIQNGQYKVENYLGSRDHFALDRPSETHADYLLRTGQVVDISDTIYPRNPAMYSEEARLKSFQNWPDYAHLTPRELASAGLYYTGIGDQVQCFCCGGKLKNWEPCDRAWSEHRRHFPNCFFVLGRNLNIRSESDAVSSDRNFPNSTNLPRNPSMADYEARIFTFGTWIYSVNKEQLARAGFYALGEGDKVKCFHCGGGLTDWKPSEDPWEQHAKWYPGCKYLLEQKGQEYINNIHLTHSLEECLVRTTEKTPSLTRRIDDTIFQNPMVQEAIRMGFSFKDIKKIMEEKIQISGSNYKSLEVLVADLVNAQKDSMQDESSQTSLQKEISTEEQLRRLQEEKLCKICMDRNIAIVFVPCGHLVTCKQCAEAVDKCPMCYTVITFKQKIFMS

Take `[N-]=[N+]=Nc1ccccc1C[C@]1(C(=O)N2CCCCC2)N=C(c2ccc(OCCCO)cc2)O[C@H]1c1ccccc1N=[N+]=[N-]`: the z-score was -0.776 in [1]; -0.254 (inactive) in assay [2]; -3.52 (inactive) in assay [3]; 1.07 (inactive) in assay [5]; 0.975 (inactive) in assay [6]; -0.125 (inactive) in assay [7]. For the same molecule, the z-score in [8] is -0.319 (inactive); in assay [9] it was -4.29. Further, the composite z-score is 0.584 (inactive) in assay [4] and 0.0727 in assay [10].

As to `COc1ccc([Si](C)(C)[C@H]2[C@H](CC(=O)N3Cc4ccccc4C[C@H]3CO)O[C@@]3(C(=O)N(Cc4cccc(I)c4)c4ccccc43)[C@@H]2C)cc1`, the z-score is -0.779 in assay [1]; -1.08 (inactive) in [2]; -2.22 (inactive) in assay [3]; 1.13 (inactive) in assay [5]; 1.55 (inactive) in assay [6]; 0.517 (inactive) in assay [7]. Also, the z-score in assay [8] was -0.152 (inactive); in assay [9], -1.59. Also, the composite z-score in assay [4] was -1.01 (inactive); in assay [10] it was -0.157.

For the molecule `C=CC[C@@]1(C(N)=O)N=C(c2ccc(OCCCO)cc2)O[C@@H]1c1ccccc1N=[N+]=[N-]`, the z-score was 0.895 in assay [1]; -1.08 (inactive) in assay [2]; 0.694 (inactive) in assay [3]; 0.401 (inactive) in assay [5]; 0.178 (inactive) in assay [6]; 0.951 (inactive) in [7]. Further, the z-score is -0.0342 (inactive) in assay [8] and 0.502 in assay [9]. Besides, the composite z-score in assay [4] is 0.832 (inactive); in assay [10] it was 0.0896.

As to `O=C(NCC(O)CO)[C@@]1(Cc2ccccc2)N=C(c2ccc(OCCCO)cc2)O[C@H]1c1ccccc1` (stereo not given in full), the z-score in [1] was 0.531; in [2], -2.2 (inactive); in assay [3], 0.583 (inactive); in [5], 0.41 (inactive); in assay [6], -0.547 (inactive); in [7], 2.7 (inactive). In addition, the values for the z-score in assay [8] and in assay [9] were 0.249 (inactive) and 0.391, respectively. Also, the composite z-score in [4] was -0.507 (inactive); in assay [10], 0.221.

Consider `C/C=C/[C@H](CCn1cc([C@H](O)c2ccccc2)nn1)[Si](C)(C)c1ccc(OC)cc1`, for which the z-score is 0.0881 in assay [1]; -0.289 (inactive) in assay [2]; 0.183 (inactive) in [3]; 0.626 (inactive) in [5]; 0.15 (inactive) in assay [6]; 0.265 (inactive) in assay [7]. Further, the z-score is -0.0867 (inactive) in assay [8] and -0.187 in [9]. Further, the composite z-score was -0.393 (inactive) in [4] and -0.0936 in [10].

On to `CN(C)CCCN1C(=O)[C@@]2(c3ccc([N+](=O)[O-])cc3)CC(=O)N(C3CCCCC3)[C@@H]2c2ccc(CO)cc21`, for which the z-score in assay [1] was 1.57; in [2], -1.28 (inactive); in [3], 1.11 (inactive); in [5], -0.6 (inactive); in assay [6], -1.45 (inactive); in assay [7], 0.244 (inactive). Besides, the z-score was 0.876 (inactive) in assay [8] and 1.12 in [9]. For the same molecule, the composite z-score in assay [4] is -3.88 (inactive); in [10], -0.0374.

Take `COc1c(C)cc(-c2cc3c(c(-c4ccccc4)n2)[Si](C(C)C)(C(C)C)O[C@H]3c2ccccc2)cc1C`: the z-score in assay [1] was -0.315; in assay [2] it was -0.0888 (inactive); in assay [3], -0.477 (inactive); in assay [5] it was 0.161 (inactive); in assay [6] it was -1.33 (inactive); in [7] it was -0.102 (inactive). In addition, the z-score in assay [8] was -0.446 (inactive); in assay [9], -0.327. Besides, the composite z-score in assay [4] is -1.21 (inactive); in assay [10], -0.0186.

For the molecule `O=P(NCC1(CC2(c3ccccc3)CO2)CC1)(c1ccccc1)c1ccccc1` (stereo not given), the z-score in assay [1] was -0.293; in assay [2], 1.19 (inactive); in assay [3], -0.242 (inactive); in [5] it was 0.191 (inactive); in assay [6] it was 2.7 (inactive); in assay [7], -0.191 (inactive). Further, the figures for the z-score in assay [8] and in assay [9] were -0.0173 (inactive) and 0.0301, respectively. In addition, the composite z-score in assay [4] is -0.402 (inactive); in assay [10] it was -0.102.

With `COc1ccc(CCNC(=O)[C@@]2(C)c3ccccc3C(=O)N(Cc3ccccc3)[C@H]2c2ccc(CO)cc2)cc1`, the z-score in assay [1] is 0.976; in [2], -1.12 (inactive); in [3], 0.617 (inactive); in assay [5], 0.938 (inactive); in assay [6] it was -0.803 (inactive); in assay [7], 0.605 (inactive). Also, the z-score in assay [8] is 0.535 (inactive); in assay [9] it was 1.43. In addition, the composite z-score in assay [4] was -0.984 (inactive); in assay [10], -0.138.

Regarding `CN(C)CCCCCCNC(=O)[C@@H]1C[C@@H]2C(=O)N[C@@H](Cc3ccccc3)C(=O)N2[C@@H]1c1cccc(OCCO)c1`, the z-score in assay [1] was -0.272; in assay [2] it was -0.117 (inactive); in assay [3], -0.826 (inactive); in assay [5], -0.695 (inactive); in assay [6] it was -0.704 (inactive); in assay [7], 0.25 (inactive). Besides, the values for the z-score in [8] and in [9] were 0.0332 (inactive) and -0.592, respectively. In addition, the figures for the composite z-score in assay [4] and in [10] were -0.562 (inactive) and 0.564, respectively.

`O=C1OCC=C[C@H]2OC34C=CCN(c5ccc6ccccc6c5)C(=O)[C@H]3N(CCO)C(=O)[C@@H]4[C@@H]12` (stereo not given in full): the z-score is -0.147 in assay [1]; -0.204 (inactive) in assay [2]; 0.0073 (inactive) in [3]; -0.649 (inactive) in [5]; 0.195 (inactive) in assay [6]; -0.246 (inactive) in [7]. In addition, the z-score is -0.118 (inactive) in [8] and 0.403 in [9]. The composite z-score in assay [4] was -1.47 (inactive); in assay [10], 0.0896.

With `O=c1cccc(-c2ccc3ccccc3c2)o1`, the z-score in assay [1] is -0.321; in assay [2], -16.1 (active); in assay [3], 0.2 (inactive); in assay [5], -0.281 (inactive); in assay [6] it was -2.6 (inactive); in assay [7], 0.632 (inactive). The z-score in assay [8] is 0.159 (inactive); in [9], 0.37. The composite z-score in assay [4] was -1.14 (inactive); in assay [10], 0.0754.

As for `CN(C)CCCC[C@@H]1NC(=O)[C@@H]2C[C@H](C(=O)NCc3ccc(F)cc3)[C@H](c3cccc(OCCO)c3)N2C1=O`, the z-score in assay [1] is -0.487; in assay [2], -0.889 (inactive); in assay [3] it was 0.0458 (inactive); in assay [5] it was 0.199 (inactive); in assay [6], -0.889 (inactive); in assay [7], 0.797 (inactive). Also, the z-score is 0.83 (inactive) in assay [8] and 0.293 in [9]. Further, the composite z-score in [4] was -0.366 (inactive); in assay [10] it was 0.0808.
